FBW7 activator = FBW7 E3 ligase activators, primary screen, biochemical, AlphaScreen, human; F-box/WD repeat-containing protein 7 (Homo sapiens), Q969H0; 650,000 compounds, 0.13% hits; normalized activity (activation), % at 26.1 µM; AlphaScreen FBW7–phospho-cyclin E peptide binding, activator screen; in the data active = normalized activity above about 1.9%;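 also: purified mutant Fbw7 with reduced substrate affinity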
Target sequence (Q969H0 whole entry, looked up): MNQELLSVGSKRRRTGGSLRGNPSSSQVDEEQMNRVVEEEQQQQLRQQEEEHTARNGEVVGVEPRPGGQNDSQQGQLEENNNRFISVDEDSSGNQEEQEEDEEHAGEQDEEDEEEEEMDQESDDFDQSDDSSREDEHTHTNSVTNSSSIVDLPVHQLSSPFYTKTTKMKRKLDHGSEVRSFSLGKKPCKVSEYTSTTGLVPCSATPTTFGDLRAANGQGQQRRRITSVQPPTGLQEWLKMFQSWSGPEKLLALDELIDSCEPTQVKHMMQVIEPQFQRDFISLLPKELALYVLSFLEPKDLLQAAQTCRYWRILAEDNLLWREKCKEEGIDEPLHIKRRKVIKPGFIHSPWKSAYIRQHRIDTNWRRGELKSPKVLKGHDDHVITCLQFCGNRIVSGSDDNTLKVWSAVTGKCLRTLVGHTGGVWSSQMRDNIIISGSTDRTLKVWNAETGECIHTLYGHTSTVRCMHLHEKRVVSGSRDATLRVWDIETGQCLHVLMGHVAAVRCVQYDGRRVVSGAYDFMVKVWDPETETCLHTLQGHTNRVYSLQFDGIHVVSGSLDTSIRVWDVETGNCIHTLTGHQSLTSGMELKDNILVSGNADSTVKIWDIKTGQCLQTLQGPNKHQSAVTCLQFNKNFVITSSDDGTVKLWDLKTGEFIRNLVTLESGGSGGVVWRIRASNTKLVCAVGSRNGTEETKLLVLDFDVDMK
TEAD-YAP block = TEAD-YAP interaction inhibition, primary screen, TEAD-YAP interaction inhibitor project, luminescence, HEK-TIYL cells | TEAD-Gal4/YAP UAS-luciferase luminescence | inhibition, % at 9.12 µM | 640,000 compounds, 1.4% hits; in the data active = inhibition above about 32%
MITF inh = MITF inhibitors, primary screen, biochemical, AlphaScreen, human | AlphaScreen MITF homodimerization, bead proximity signal | inhibition, % at 2.6 µM | Microphthalmia-associated transcription factor (Homo sapiens), O75030 | 650,000 compounds, 0.91% hits | AID 1259374, 2018; in the data active = inhibition above about 50%
GPR151 activ = activators of human GPR151, primary screen, cell-based, PathHunter beta-arrestin, luminescence | G-protein coupled receptor 151 (Homo sapiens), Q8TDV0 | 650,000 compounds, 1% hits | PathHunter beta-arrestin GPR151 cells | activation, % at 11.2 µM; in the data active = activation above about 4.9%
A number is an active result; . = inactive. Hits are enriched below; roughly 3.4% of the tested compounds scored in any of these assays.

SMILES	FBW7 activator	TEAD-YAP block	MITF inh	GPR151 activ
CC(=O)c1ccc(NC(=O)c2noc3c2CCc2ccccc2-3)cc1	.	.	.	.
CC(/C=N\NC(=O)c1ccccn1)=C\c1ccccc1	.	34	.	.
C/C(=N\N=C1/NC(=O)C(CC(=O)O)S1)c1ccc2ccccc2c1O (configuration not stated)	.	.	83	.
CCOc1ccc(C(=S)N(C)C)cc1	.	.	.	.
CCc1c(C)nc2c(C(=O)NCCc3ccccc3)c[nH]n2c1=O	.	.	.	.
CCCCn1c(=O)oc2cc(Br)ccc21	.	.	.	.
O=C1CC(N2CCCCCC2)C(=O)N1c1ccc(N2C(=O)CC(N3CCCCCC3)C2=O)cc1 (configuration not stated)	.	.	.	.
CC(=O)NC(CC(C)C)C(=O)NC(Cc1ccccc1)C(N)=O (configuration not stated)	2.5	.	.	.
COc1ccc(C2=N/C(=C\c3ccc(C)o3)C(=O)O2)cc1OC	.	.	.	.
Cc1ccc(O)c(/C=N/NC(=O)c2ccccc2)c1	.	59	.	.
O=C(CSc1nnc(NC(=O)Cc2ccccc2)s1)NCC1CCCO1 (configuration not stated)	.	.	.	.
CC(C)(C)c1ccc(Oc2coc3cc(O)ccc3c2=O)cc1	.	63.7	.	.
Cc1ccc(SCCC(=O)Nc2ccc3c(c2)OCCO3)cc1	.	.	.	.
COC(=O)c1ccc(-c2ccc(/C=C3/SC(=S)NC3=O)o2)cc1	.	.	.	.
COCCCNC(=O)/C(C#N)=C/c1cc(C)n(-c2ccccc2)c1C	.	40	.	.
Cc1cccc(NC(=O)c2sc3nc(C)cc(C)c3c2N)n1	.	84	.	.
CCS(=O)(=O)Nc1ccc(-c2ccnc(Nc3ccc(S(N)(=O)=O)cc3)n2)cc1	.	.	.	.
COc1cc(Nc2nc(Nc3ccc(-n4ccnc4)cc3)nc3c2ncn3C(C)C)cc(OC)c1OC	.	40	.	.
COC(=O)CCNc1ncnc2scc(-c3ccc(C)cc3)c12	.	36	.	.
Cc1ccc(Cc2cnc(NC(=O)/C=C/c3ccco3)s2)cc1	.	58	.	.
c1ccc2c(OCCN3CCCCC3)cccc2c1	.	.	.	.
O=C(C1CCC(CNS(=O)(=O)c2ccc(Cl)cc2)CC1)N1CCOCC1 (configuration not stated)	.	.	.	.
O=C(Nc1ccc(-n2cccn2)cc1)C1CC12CCN(C(=O)[C@@H]1C[C@@H]3C=C[C@H]1C3)CC2 (some centres not stated)	.	.	.	.
Cc1ccc(C(=O)COC(=O)c2ccccc2[N+](=O)[O-])cc1C	.	49	.	.
O=C(N/N=C/c1cccc2ccccc12)c1ccncc1	.	.	.	.
SMILES	FBW7 activator	TEAD-YAP block	MITF inh	GPR151 activ
CCN(CC)C(=O)c1sc(NC(=O)c2ccco2)c(C(=O)OC(C)C)c1C	.	.	.	.
COc1ccc(C2=CC(c3cccc(OC)c3)n3ncnc3N2)cc1 (configuration not stated)	.	43	.	.
COCCn1c(SCC(=O)NC(N)=O)nc2ccccc21	.	.	.	.
CC12COC3(C(=O)Nc4nc5ccccc5s4)CC1CCC32C (configuration not stated)	.	67.1	.	.
O=C(Cn1nnc(-c2ccccc2)n1)NC(c1ccccc1)c1ccccc1	.	.	.	.
COc1ccc2c(c1)nc(SCC(=O)C(C)(C)C)n2C	.	.	.	.
COc1ccc(C(=O)Nn2c(C3CC3)nc3ccccc3c2=O)c(OC)c1	.	.	.	.
Nc1cccc(-c2nc(NCCCN3CCCC3=O)c3ncn(-c4ccsc4)c3n2)c1	.	62	.	.
CCC(CC)CN1CCOc2ccc(C(C)(O)CN(C)C)cc2C1 (configuration not stated)	.	.	.	.
O=C(Nc1ccc(-c2nc3ccccc3[nH]2)cc1)c1ccc(=O)n(Cc2ccccc2)n1	.	34	.	.
COc1cc(C(=O)N2CCN(C(=O)c3ccccc3)CC2)cc(OC)c1OC	.	.	.	.
CCOCCCNC(=O)c1ccc2c(c1)nc(C)n2-c1cc(C)ccc1OC	.	.	.	.
CCOc1cccc(OCCCNC(C)CC)c1 (configuration not stated)	.	.	.	.
Cc1ccc(CN2CCN(/N=C/c3ccc(O)c(O)c3)CC2)cc1	.	.	55	.
CNC(=O)c1ccccc1Nc1cc(Nc2cccc(C)n2)ncc1C(F)(F)F	.	82	.	.
COc1cc(Nc2nc(Nc3cnccn3)nc3c2ncn3C(C)C)cc(OC)c1OC	.	47	.	.
COc1cc2cc(C#N)c(SCC(=O)Nc3cc(C)on3)nc2cc1OC	2.4	.	.	.
COc1ccc(OC)c(NS(=O)(=O)c2ccc([N+](=O)[O-])cc2)c1	.	.	.	.
CC(=O)N(C1=C(N2CCCCC2)C(=O)c2ccccc2C1=O)c1cccc(Cl)c1	.	.	56	.
O=C(CNC(=O)c1ccc(Cl)c(Cl)c1)OCC(=O)N1CCCC1=O	.	.	.	.
CCN1CC(CN(C)c2nc3nonc3nc2N(C)C)CC1=O (configuration not stated)	.	.	.	.
Oc1c(CN2CCCCC2)cc(Br)c2cccnc12	.	58.4	98.4	.
O=S(=O)(c1ccccc1)N1CCN(Cc2ccco2)CC1	.	.	.	.
Clc1ccc(-c2cn3c4ccccc4nc3n2CCCNC2CCCCC2)cc1	3.1	.	.	.
Cn1cc(C(=O)N2CCN(c3ccccc3Cl)CC2)c2ccccc2c1=O	.	42.8	.	.
SMILES	FBW7 activator	TEAD-YAP block	MITF inh	GPR151 activ
Cc1sc(NC(=O)c2ccc(S(=O)(=O)N(C)C)cc2)nc1-c1ccccc1	.	41	.	.
CC(=O)N1CCSc2cc(S(=O)(=O)N3CCC(Cc4ccccc4)CC3)ccc21	.	55	.	.
O=C1C(=Cc2ccccc2I)C(=O)c2ccccc21	.	.	.	.
Cc1cc2c(cc1C)-c1nc3ccccc3cc1C2	.	54.3	.	.
N#CC1=C2SCC(O)(c3ccc(F)cc3)N2C(=O)CC1c1cccc(F)c1 (configuration not stated)	.	54	.	.
Cc1cc(N2CC(=O)N(CCc3ccccc3)C(=O)C2)nc(-n2nc(C)cc2C)n1	.	.	.	.
CC(=O)c1cn(CC(=O)NCCOc2ccc(Cl)cc2)c2ccccc12	.	40	.	.
COc1cccc(NC(=S)NC(C)(C)C)c1	.	.	.	.
c1ccc(CN2CCC(N3CCN(C4CCCCC4)CC3)CC2)cc1	.	.	.	.
Cc1ccccc1C1NC(=S)NC2=C1C(=O)CC(C)(C)C2 (configuration not stated)	.	.	.	.
